Sampled rows, rich in hits. Any-hit rate of the full collection: about 11%.
hNpr1 antagonist: antagonists of human natriuretic peptide receptor Npr1 | P16066 | HEK293 hNpr1 GloSensor cGMP, ANP-stimulated luminescence | Potency, µM (highest dose often 46.3 µM), without a hit: at the highest dose activity change, negative = inhibition, most hits filed as inhibitors | 76,000 compounds, 1.6% hits | AID 1347048; calls by dose curve; further: nearly all actives have a fitted effect of over 60% in size
Target sequence (P16066 whole entry, looked up): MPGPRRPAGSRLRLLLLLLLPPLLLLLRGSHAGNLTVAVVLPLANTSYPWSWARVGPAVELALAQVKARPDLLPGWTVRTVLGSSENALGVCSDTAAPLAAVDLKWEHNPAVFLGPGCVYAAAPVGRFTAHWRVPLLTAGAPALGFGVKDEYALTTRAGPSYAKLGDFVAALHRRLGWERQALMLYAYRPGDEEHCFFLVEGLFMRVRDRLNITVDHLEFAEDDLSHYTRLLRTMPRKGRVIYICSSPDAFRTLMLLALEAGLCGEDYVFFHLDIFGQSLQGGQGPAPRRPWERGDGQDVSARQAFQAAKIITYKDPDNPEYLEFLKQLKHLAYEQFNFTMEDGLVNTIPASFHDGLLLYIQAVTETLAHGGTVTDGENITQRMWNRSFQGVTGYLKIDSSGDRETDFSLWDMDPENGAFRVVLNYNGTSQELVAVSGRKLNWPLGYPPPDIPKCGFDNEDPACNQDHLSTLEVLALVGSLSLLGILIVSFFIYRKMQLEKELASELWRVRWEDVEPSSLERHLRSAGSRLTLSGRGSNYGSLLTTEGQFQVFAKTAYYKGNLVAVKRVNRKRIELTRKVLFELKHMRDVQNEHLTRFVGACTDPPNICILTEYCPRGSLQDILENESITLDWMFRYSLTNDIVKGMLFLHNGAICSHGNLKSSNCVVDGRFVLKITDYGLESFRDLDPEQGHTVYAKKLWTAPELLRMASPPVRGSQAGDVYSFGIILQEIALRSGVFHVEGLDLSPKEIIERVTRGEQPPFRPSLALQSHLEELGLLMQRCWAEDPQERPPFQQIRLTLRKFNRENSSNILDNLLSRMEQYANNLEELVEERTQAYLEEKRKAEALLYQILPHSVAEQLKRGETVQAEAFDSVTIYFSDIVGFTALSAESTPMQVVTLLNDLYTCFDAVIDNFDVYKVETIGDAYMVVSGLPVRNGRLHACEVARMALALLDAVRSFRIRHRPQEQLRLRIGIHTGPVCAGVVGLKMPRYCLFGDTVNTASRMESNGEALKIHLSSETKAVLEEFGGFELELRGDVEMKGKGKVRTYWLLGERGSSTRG
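HEK293 cells stably expressing human Npr1 and cGMP GloSensor pGS-40F, loaded 2 h with 2% GloSensor reagent, given compound 30 min at room temperature. Luminescence read before and 20 min after 0.1 nM hNppA.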
Luciferase inh: Photinus pyralis luciferase inhibition; Potency, µM (titrated, usually from 115 µM), actives largely listed as inhibitors; AID 1347043; 76,000 compounds, 2.5% hits; P08659; purified P. pyralis luciferase, luminescence, biochemical; further: nearly all actives have a fitted effect of over 65% in size
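Biochemical qHTS: compound (6-point titration) added to 10uM D-luciferin plus 10uM ATP in Tris acetate pH 7.5 buffer with Mg, Tween-20 and BSA, then purified enzyme at 10nM; light output imaged.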
HEK cytotox: cytotoxic compounds in HEK 293 cells; HEK 293 viability, ATP luminescence (CellTiter-Glo), 48-72 h; Potency, µM (top dose mostly 115 µM), inactives show at the top dose activity change, negative = cytotoxicity, hits mostly inhibitors; 94,000 compounds, 6.6% hits; AID 1345083; further: nearly all actives have a fitted effect of over 60% in size
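ATP-coupled CellTiter-Glo luminescence served as viability read-out, recorded 10 min after reagent addition at room temperature. HEK 293 cells, 250 cells/well, had been incubated with pintool-transferred compound for 48 or 72 hr at 37 degree Celsius.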
NIH3T3 tox: NIH 3T3 cell cytotoxicity; 94,000 compounds, 4.3% hits; NIH 3T3 viability, CellTiter-Glo ATP luminescence, 48-72 h; Potency, µM (highest dose often 96.7 µM), without a hit: at the top dose activity change, negative = cytotoxicity, most hits filed as inhibitors; AID 1345082; further: nearly all actives have a fitted effect of over 55% in size
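NIH 3T3 cells at 400 cells/well received 23 nL of compound by pintool and were incubated 48 or 72 h at 37 °C. Viability was read as ATP-coupled CellTiter-Glo luminescence.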
The depositor's hits bear a star; i = inactive; ? = inconclusive; nt = no result shown; [ ] = remark or other dose. Unless noted, the call rests on the fitted dose curve; in most records, active means well fitted curve in the direction sought with a large enough effect; inconclusive means small, poorly fitted or top-dose-only effect, or another doubt; inactive means no such curve, though single readings can be large; an effect the other way counts as inactive or inconclusive. On the % scale 0 is the no-effect control and ±100 the full control effect; potency means the concentration at half of the fitted maximal effect.

SMILES | hNpr1 antagonist | Luciferase inh | HEK cytotox | NIH3T3 tox
CCCNC(=O)Cc1ccc(N(Cc2ccccc2)C(=O)c2ccco2)cc1 | -1% | i | ? | ?
Cc1cccc(NC(=O)N2CCc3nnc(C4CC4)n3CC2)c1 | -1% | i | 2% | i
Cc1cc(F)ccc1NC(=O)CN1C(=O)NC2(CCC(C(C)(C)C)CC2)C1=O (centres undefined) | -2% | i | ? | 40µM*
COc1cccc(CN2CC3(C2)C(=O)N(Cc2cccc(Cl)c2)C(=O)[C@@H]2C[C@@H](O)CN23)c1 | 1% | i | -17% | ?
O=C(c1ccccc1)N1CCN(C(=O)c2cccc(-c3ccccn3)c2)CC1 | nt | nt | -11% | -12%
c1ccc(CN2Cc3[nH]cnc3C[C@H]2c2nc(-c3ccccc3)no2)cc1 | -17%[70.6 µM] | i | 71µM* | ?
COc1ccccc1-c1nc(N2CCOCC2)cc2c1CN(Cc1cnn(C)c1)C2=O | 2%[70.6 µM] | i | -12%[172 µM] | 25µM*
CC(=O)N1CCC(N2C(=O)C3(CCCC3)C2c2scnc2C)CC1 (centres undefined) | 4% | i | i | ?
Cc1ccc(C2Cn3nnc(-c4noc(-c5ccccn5)n4)c3CO2)cc1 (centres undefined) | 6% | i | 5% | 4%
COc1ccc(Nc2ccnc(N3CCC(C(=O)N(C)C)CC3)n2)cc1 | nt | nt | ? | -29%
O=C(c1cc(-c2ccccc2)n[nH]1)N1CCC2(CC1)CC(OCC1CC1)CCO2 (centres undefined) | 0% | i | -16% | -19%
O=C(Nc1cc(-c2cccnc2)nn1-c1ccccc1)C1CC1 | nt | nt | i | -4%[138 µM]
CC(=O)Nc1ccc(C2(C(=O)N3CCC(N4CCCCC4)CC3)CCCCC2)cc1 | 3% | i | -23% | -10%
CCC(=O)N(C1CCOCC1)C1CCN(S(=O)(=O)c2ccc(OC)cc2)CC1 | 5% | i | -1% | -7%
COCCNC(=O)C1(C)CCc2cnc(NCc3ccccc3)nc21 (centres undefined) | 8%[70.6 µM] | i | -26%[172 µM] | 89µM*
CSc1ccc2cc(CN3CC[C@@H](O)C3)c(-c3ccc(Cl)cc3)nc2c1 | 0% | i | ? | ?
CCN1c2cc(C(=O)Nc3ccc(Cl)c(Cl)c3)ccc2C(=O)N2CCCCCC21 (centres undefined) | -2% | i | ? | 45µM*
O=C(Nc1ccccc1)c1cnc2n1CCN(Cc1ccc3[nH]ccc3c1)CC2 | -2%[70.6 µM] | i | 100µM* | 89µM*
CN1CCCCC(CC(=O)N2CCN(c3ccc(F)cc3)CC2)C1=O (centres undefined) | nt | nt | 3% | -4%
CC(C)NC(=O)C1CCCN1c1nccc(Nc2ccccc2F)n1 (centres undefined) | nt | nt | ? | -17%[138 µM]
O=C(N[C@@H]1CCC[C@@H]1C(=O)NCCc1cccs1)c1ccncc1 | -2% | i | 5% | -15%
C=CCN(C)C(=O)[C@@H]1Cc2cn(Cc3nccn3C)c3cccc(c23)[C@H](CC(C)C)N1 | 4%[70.6 µM] | i | 100µM* | ?
Fc1ccc(-c2cnc([C@@H]3COCCN3Cc3ccccc3F)[nH]2)c(F)c1 | -30%[70.6 µM] | i | 100µM* | ?
Cc1nn(-c2ccc(C(F)(F)F)cc2)c(C)c1[C@@H]1C=C[C@@H](NS(=O)(=O)c2ccccc2)C1 | -29% | i | 45µM* | 40µM*
c1cncc(Nc2cc3c(cn2)CN(Cc2ccsc2)CCN3)c1 | -4%[70.6 µM] | 20µM* | ? | ?
SMILES | hNpr1 antagonist | Luciferase inh | HEK cytotox | NIH3T3 tox
CC1(c2ccccc2)N(Cc2ccccc2)C(=O)OC12CCN(C(=O)Cc1cccc(F)c1)CC2 (centres undefined) | -9% | i | ? | 10µM*
CC(C)c1nc2c(c(-c3ccc(Cl)cc3)n1)CCN([S+](=O)([O-])c1cccc(C(F)(F)F)c1)CC2 | nt | nt | i | -1%
Cc1ccc(-n2c(C3CCN(C(=O)Cc4cccc(F)c4)CC3)n[nH]c2=O)cc1 | 15% | i | -1% | 10µM*
CC(=O)Nc1ccc(S(=O)(=O)N[C@H]2CO[C@H]3[C@@H]2OC[C@H]3OC(=O)Nc2ccc(C(C)=O)cc2)cc1 | -6% | i | i | -22%
Cc1cc(C)c(CNC(=O)c2cc(-c3cccnc3)cc3c2OCCN3C(C)C)c(=O)[nH]1 | 0%[70.6 µM] | i | 100µM* | ?
O=C(c1ccc2cc[nH]c2c1)N1CCC(n2cc(-c3nc(-c4ccccc4)no3)nn2)CC1 | -22% | ? | 40µM* | ?
Cc1ncsc1C(=O)N1CCNc2cnc(Nc3cccc(C(F)(F)F)c3)nc2C1 | ? | i | ? | ?
Cc1cn2nc(C(=O)NCc3ccc4c(c3)OCO4)cc2c(N2CCCC2)n1 | 15% | i | -11% | -23%
NC(=O)Cc1c[nH]c2ncc(-c3cccc(O)c3)cc12 | -2%[70.6 µM] | ? | 4%[230 µM] | ?
Cn1ccc(C(=O)N2CCCC(CCc3ccccc3C(F)(F)F)C2)n1 (centres undefined) | -17% | i | 32µM* | ?
COc1cccc(Nc2cnc3ccc(-c4ccc(F)cc4)nn23)c1 | -15%[70.6 µM] | i | 100µM* | ?
C[C@H]1[C@@H]2[C@H]3OC(=O)[C@@H](C)[C@@H]3CC[C@@]2(C)CC[C@@H]1NC(=O)c1ccc(C#N)cc1 | 0%[70.6 µM] | i | ? | 89µM*
Cn1cc(CN2Cc3c(cc(N4CCOCC4)nc3-c3cccc(F)c3)C2=O)cn1 | -23%[70.6 µM] | i | 89µM* | ?
COC[C@@H]1CN(Cc2cn(C)nc2C)C[C@H]1c1ccncc1 | -8% | i | -4% | -17%
O=C(c1ccc(Oc2ccccc2)cc1)N1CCNc2cnc(Nc3cccc(C(F)(F)F)c3)nc2C1 | ? | i | 22µM* | 25µM*
Cc1cc(CN2CCC(Cc3ccc(F)cc3)CC2)n(C)n1 | ? | i | 40µM* | ?
COc1cccc(CCC(=O)NC2CCN(C(=O)c3cc4c(=O)[nH]c(C)cn4n3)CC2)c1 | -9% | i | -3% | 3%
CCC(C)NC(=O)C1CCCN1Cc1cccc(-c2ccc(C)c(Cl)c2)c1 (centres undefined) | nt | nt | 22µM* | 35µM*
Cn1ncc2c(C(=O)Nc3ccccc3F)cc(-c3ccc(C(F)(F)F)cc3)nc21 | nt | nt | ? | 35µM*
Cc1ccc(C2NC(=O)N(CC(=O)NC(C)CCc3ccccc3)C3=C2C(=O)OC3)cc1 (centres undefined) | -14% | i | ? | -30%
COc1cccc(C(=O)N2CCN(C(=O)c3nc4cccnc4n(C4CC4)c3=O)CC2)c1 | nt | nt | -8% | -9%
Cc1cccc(CN2CCCC3(Cc4ccccc4CNC3=O)C2)c1 (centres undefined) | nt | nt | -18% | -2%
COCCc1nc(-c2cnc(C3CC3)nc2)n(-c2ccc(F)cc2F)n1 | 1% | i | ? | 89µM*
CC(C)(C)C(=O)N1CCN(Cc2ccccc2-c2cccnc2)CC1 | nt | nt | 100µM* | -29%[138 µM]
CCCNc1cc(N2CCC(CCC(=O)N3CCN(c4cccc(C)c4)CC3)CC2)ncn1 | ? | ? | 20µM* | ?
O=C(NC1CCCN(c2ccnc3ccnn23)C1)c1ccc(Cl)cc1 (centres undefined) | nt | nt | 40µM* | ?
O=C(c1ccccc1Cl)N1CCCC(C(=O)N2CCC(c3nc4ncccc4[nH]3)CC2)C1 (centres undefined) | nt | nt | 3% | -10%

Screens (PubChem)
